{
  "source": "PubChem BioAssay (NCI)",
  "note": "The panel holds about 83,000 compounds, 20% with a hit somewhere; the sample as a whole holds those more often.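 How to read the values: 0–100, growth inhibition (40 = 60% inhibited); 0, no net growth; -100 to 0, cell death (-40 = 40% of starting cells died; -100 = all dead).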 Active and inactive are the calls of the source.",
  "data": [
    {"system": "A498 renal", "assay": "NCI-60 one-dose screen, 48 h (100 = growth as untreated, 0 = no growth, -100 = all killed)", "settings": "10 µM unless noted", "method": "Growth inhibition of the A498 human tumor cell line is measured as a screen for anti-cancer activity. Cells are grown in 96 well plates and exposed to the test compound for 48 hours. Compounds are tested at a single concentration, which is 10^-5 M for most compounds. The reported endpoint is percent growth (GI% or GIPRCNT), where numbers from 0 - 100% represent growth inhibition, and numbers from -100% - 0 represent cell death. For example, a value of 40 represents 60% growth inhibition. A value of 0 means no net growth occurred over the course of the experiment. A value of -40 indicates 40% of cells at the beginning of the experiment died by the end of the experiment. A value of -100 means all cells are dead at the end of the experiment.\nNCI-60 Human Tumor Cell Lines Screen was performed using the standard one-dose NCI protocol, which is described in more detail at https://dtp.cancer.gov/discovery_development/nci-60/default.htm.\nCompounds with GIPRCNT values below 10 were considered active. Activity score was based on GIPRCNT using the following formula: […]\nScore is 0 for GIPRCNT values of 100 or above, 50 for GIPRCNT values of 0, and 100 for GIPRCNT values of -100.", "values": [
      {"compound": "O=C(NC1CCNCC1)c1[nH]ncc1NC(=O)c1c(Cl)cccc1Cl", "growth": "-25.3% (active)"},
      {"compound": "Nc1cc2c(cc1Br)-c1c(C(=O)O)cccc1C2O", "note": "(stereo not given)", "growth": "129% (inactive)"},
      {"compound": "CCc1nc2cc(/C=C/C(=O)NO)ccc2c(=O)n1CCc1ccc(F)cc1", "growth": "-26.2% (active)"},
      {"compound": "CCCCOc1nc2cc(Cl)ccc2cc1/C=C/c1cc(/C=C/c2cc3ccc(Cl)cc3nc2OCCCC)n(-c2ccccc2)n1", "growth": "97.9% (inactive)"},
      {"compound": "CCN1CCN(Cc2ccc(Cc3ncc(F)c(-c4cc(F)c5nc(C)n(C(C)C)c5c4)n3)nc2)CC1", "growth": "34.5% (inactive)"},
      {"compound": "CCN1CCN(c2nc(C)cc(N(CCNc3ccnc4cc(Cl)ccc34)Cc3ccc4c(c3)OCO4)n2)CC1", "growth": "53.2% (inactive)"},
      {"compound": "Cc1cc(N(CCNc2ccnc3cc(Cl)ccc23)Cc2cccs2)nc(Cl)n1", "growth": "-6.31% (active)"},
      {"compound": "CSC1=C(N)C(=O)c2[nH]cc(CO)c2C1=N", "growth": "-89.6% (active)"},
      {"compound": "C[C@]12O[C@H](C[C@]1(O)CO)n1c3ccccc3c3c4c(c5c6ccccc6n2c5c31)CNC4=O", "growth": "-96.1% (active)"},
      {"compound": "CC(C)Nc1cc(-c2c[nH]c(C(=O)N[C@H](CO)c3cccc(Cl)c3)c2)c(Cl)cn1", "growth": "4.24% (active)"},
      {"compound": "CC(=O)O[C@]1(C)C[C@H](O)[C@]2(O)C=CO[C@H](O[C@@H]3O[C@H](CO)[C@@H](O)[C@H](O)[C@H]3O)[C@@H]21", "growth": "110% (inactive)"},
      {"compound": "CN[C@@H]1C[C@H]2O[C@@](C)([C@@H]1OC)n1c3ccccc3c3c4c(c5c6ccccc6n2c5c31)C(=O)N[C@H]4O", "growth": "-97.1% (active)"},
      {"compound": "COc1ccc(-n2c(=O)c3ccccc3n(Cc3ccc(C(=O)NO)cc3)c2=O)cc1", "growth": "-2.54% (active)"},
      {"compound": "C#Cc1cccc(Nc2ncnc3cc(OC)c(OCCCCCCC(=O)NO)cc23)c1", "growth": "-86.3% (active)"},
      {"compound": "COC(=O)CCCNc1c(-c2c(O)c(O)cc3c(O)c(-c4c(C)cc5c(-c6nc7ccccn7c6NCCCC(=O)OC)c(O)c(O)cc5c4O)c(C)cc23)nc2ccccn12", "growth": "32.1% (inactive)"},
      {"compound": "NC[C@@](O)(c1ccc(Cl)cc1)c1ccc(-c2cn[nH]c2)cc1", "growth": "-2.12% (active)"},
      {"compound": "CNC(=O)c1c(C)oc2cc(Oc3ncnc4cc(OC)c(OC)cc34)ccc12", "growth": "19.5% (inactive)"},
      {"compound": "COc1cc2nccc(Oc3ccc(NC(=O)Nc4cc(C)on4)c(Cl)c3)c2cc1OC", "growth": "-35.9% (active)"},
      {"compound": "CN(c1ncccc1CNc1nc(Nc2ccc3c(c2)CC(=O)N3)ncc1C(F)(F)F)S(C)(=O)=O", "growth": "-16.6% (active)"},
      {"compound": "C[C@@H](Oc1cc(-n2cnc3ccc(CN4CCN(C)CC4)cc32)sc1C(N)=O)c1ccccc1C(F)(F)F", "growth": "-23% (active)"},
      {"compound": "COc1cc(NC2CCC(=O)N2c2ccc(Cl)cc2Cl)cc(OC)c1OC", "note": "(stereo not given)", "growth": "89.2% (inactive)"},
      {"compound": "CCN(CC)CCNc1ccc(N=Nc2cnc3ccccc3c2)c2ccccc12", "growth": "-91.5% (active)"},
      {"compound": "COc1ccc2nc3cc(Cl)ccc3c(Nc3ccc(N(C)C)cc3)c2c1", "growth": "94.6% (inactive)"},
      {"compound": "Cc1ncc(-c2ccnc(Nc3ccc(S(C)(=O)=O)cc3)n2)n1C(C)C", "growth": "-42.6% (active)"},
      {"compound": "COc1ccc(F)c(F)c1C(=O)c1cnc(NC2CCN(S(C)(=O)=O)CC2)nc1N", "growth": "-53.4% (active)"},
      {"compound": "C1=C\\COCc2cc(ccc2OCCN2CCCC2)Nc2nccc(n2)-c2cccc(c2)COC/1", "growth": "-43.3% (active)"},
      {"compound": "CC1(O)CCC(Nc2cc(-c3ccc(C(F)(F)F)cc3)c(C#N)c3nc4ccccc4n23)CC1", "note": "(stereo not given)", "growth": "46.8% (inactive)"},
      {"compound": "CCn1cc(-c2ccnc3[nH]c(-c4cccc(CN(C)C)c4)cc23)c(-c2ccc(NC(=O)N(C)C)cc2)n1", "growth": "-34.1% (active)"},
      {"compound": "O=S1(=O)OC(c2cc(Cl)c(O)c(Br)c2)(c2cc(Cl)c(O)c(Br)c2)c2ccccc21", "growth": "86.5% (inactive)"},
      {"compound": "CO[C@@H](C(=O)N1Cc2[nH]nc(NC(=O)c3ccc(N4CCN(C)CC4)cc3)c2C1)c1ccccc1", "growth": "-37% (active)"},
      {"compound": "CC[n+]1c(/C=C/C=C2\\N(C)c3ccccc3C2(C)C)sc2ccccc21", "growth": "12.3% (inactive)"},
      {"compound": "CCS(=O)(=O)N1CCN(c2ccc(Nc3ncc(C(N)=O)c(NC4CC4)n3)cc2)CC1", "growth": "95.6% (inactive)"},
      {"compound": "Cn1ncc(Cl)c1-c1cc(C(=O)N[C@H](CN)Cc2ccc(F)c(F)c2)oc1Cl", "growth": "-78.9% (active)"},
      {"compound": "O=C(NO)c1ccc(Cn2c(=O)n(CCc3ccccc3)c(=O)c3ccccc32)cc1", "growth": "12.7% (inactive)"},
      {"compound": "Clc1ccc2c(NCCNc3nc(N4CCCC4)nc4ccccc34)ccnc2c1", "growth": "-5.18% (active)"},
      {"compound": "COc1ccc(COc2cc3oc(=O)c4cc(C(C)O)ccc4c3cc2OC)cc1", "note": "(stereo not given)", "growth": "84.6% (inactive)"},
      {"compound": "COc1cc2ncnc(Nc3ccc(F)c(Cl)c3)c2cc1NC(=O)/C=C/CN1CCCCC1", "growth": "-80.4% (active)"},
      {"compound": "c1cc[n+](Cc2c3ccccc3cc3c2ccc2ccccc23)cc1", "growth": "80.2% (inactive)"},
      {"compound": "CCN(CC)CCOc1ccc(/C(=C(\\C)c2ccc(Cl)cc2)c2ccc(Cl)cc2)cc1", "growth": "79.6% (inactive)"},
      {"compound": "CCc1nc2cc(/C=C/C(=O)NO)c(F)cc2c(=O)n1CCc1ccccc1", "growth": "-16.5% (active)"}
    ]}
  ]
}
